# Measured values published in PubChem BioAssay AID623911 (Vanderbilt High Throughput Screening Facility, 2012).
# Out of some 2,100 compounds screened, about 770 (37%) were called active. The list shows a part of the results. A number with no mark means an inactive call.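 The calls were made as follows: active = by-eye trace score of 1 for enhancers or -1 for inhibitors, so actives lie on both sides (some results past the limit were not filed as active); inactive = score 0, or 3 fluorescent, or 4 baseline rise.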
# Biological target: G protein-activated inward rectifier potassium channel 2 (Homo sapiens) + G protein-activated inward rectifier potassium channel 1 (Homo sapiens) (UniProt P48051+P48549)
# Sequence (P48051 whole entry, looked up): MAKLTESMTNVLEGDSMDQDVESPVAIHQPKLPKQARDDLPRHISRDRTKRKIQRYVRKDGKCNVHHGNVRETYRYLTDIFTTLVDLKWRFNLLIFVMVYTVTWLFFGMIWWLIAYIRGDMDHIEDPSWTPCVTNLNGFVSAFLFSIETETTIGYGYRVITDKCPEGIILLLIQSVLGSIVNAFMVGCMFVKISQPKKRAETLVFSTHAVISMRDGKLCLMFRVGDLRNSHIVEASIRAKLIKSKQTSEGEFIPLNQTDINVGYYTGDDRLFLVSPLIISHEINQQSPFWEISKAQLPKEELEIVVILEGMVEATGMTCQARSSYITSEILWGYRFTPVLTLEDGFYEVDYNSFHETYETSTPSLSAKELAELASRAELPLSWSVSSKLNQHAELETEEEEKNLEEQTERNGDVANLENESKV
# Sequence (P48549 whole entry, looked up): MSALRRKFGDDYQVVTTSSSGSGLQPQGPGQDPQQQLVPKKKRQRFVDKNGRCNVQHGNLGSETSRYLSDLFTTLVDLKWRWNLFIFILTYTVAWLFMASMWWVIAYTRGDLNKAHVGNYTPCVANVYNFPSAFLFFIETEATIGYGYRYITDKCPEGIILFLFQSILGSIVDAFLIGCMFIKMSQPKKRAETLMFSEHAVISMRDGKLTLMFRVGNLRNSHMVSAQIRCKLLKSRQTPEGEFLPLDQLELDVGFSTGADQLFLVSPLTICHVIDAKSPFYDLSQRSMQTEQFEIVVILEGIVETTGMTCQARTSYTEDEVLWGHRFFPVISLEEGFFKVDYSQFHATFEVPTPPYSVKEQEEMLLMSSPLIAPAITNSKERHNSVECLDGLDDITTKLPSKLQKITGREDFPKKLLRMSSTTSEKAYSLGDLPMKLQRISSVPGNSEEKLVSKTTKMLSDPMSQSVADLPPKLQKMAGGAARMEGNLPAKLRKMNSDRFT
# Assay: GIRK1/2 thallium flux modulators, retest, confirmation, cell-based, HEK293 rmGlu8/hGIRK1/2, FluoZin-2 (AID 623911)
# Details: HEK293 rmGlu8/hGIRK1/2, thallium flux FluoZin-2; actives lie on both sides; glutamate co-added at its EC20 level
row,SMILES,manual score
1,O=C(NC(=S)N1CCCc2ccccc21)c1ccc([N+](=O)[O-])cc1,1 (active)
2,CC(C)CNC(=S)NC(=O)c1ccc(F)cc1,1 (active)
3,O=C(Nc1nc2ccccc2s1)c1cc(-c2ccccc2)nn1-c1ccccc1,0
4,O=C(CC(=O)c1cc(Cl)ccc1O)c1ccccc1,0
5,COc1ccc(OCc2nc(N)nc(Nc3ccccc3)n2)cc1,0
6,CC1CCc2nn(CC(=O)N3CCN(C(=O)c4ccco4)CC3)cc2C1 (stereo unspecified),0
7,CCOC(=O)C(C)Sc1nc2c(cnn2-c2ccc(C)cc2)c(=O)[nH]1 (stereo unspecified),0
8,CCC1CCCCN1C(=S)NC(=O)c1ccc([N+](=O)[O-])cc1 (stereo unspecified),1 (active)
9,Cc1ccc(-n2[nH]c(C)c(/C=N/c3ccccn3)c2=O)cc1,0
10,COc1ccc(OCC(=O)NC(=S)Nc2ccc(N3CCOCC3)c(Cl)c2)cc1,0
11,Cc1ccc(NC(=O)C(c2ccccc2)C2CCCC2)cc1 (stereo unspecified),0
12,CCCCOc1ccc(C(=O)NNC(=S)NC(=O)CC)cc1,1 (active)
13,CC12CCC(C(=O)N(CSC(=S)N/N=C\c3ccccc3O)C1=O)C2(C)C (stereo unspecified),1 (active)
14,O=C(COc1ccccc1)NC(=S)Nc1cccc([N+](=O)[O-])c1,1 (active)
15,CCOC(=O)C(CCCCOc1cccc(CC)c1)C(=O)OCC,0
16,O=C(N/N=C/c1ccc([N+](=O)[O-])s1)c1cccc(Br)c1,0

row,SMILES,manual score
1,CCc1cc(C(=O)NNC(=S)Nc2ccccc2C)cs1,0
2,Cc1ccc(OCC(=O)NNC(=O)C(=O)NC(C)(C)C)cc1,1 (active)
3,O=C(NC(=S)N1CCCCC1)c1cccs1,1 (active)
4,CCOC(=O)c1cccc(NC(=O)CSc2nnc(C3CCCCC3)n2C)c1,0
5,CCOC(=O)C(CC)Sc1nnc2cc(C)c3ccccc3n12 (stereo unspecified),0
6,COc1cc(Cl)cc2c1Sc1ccccc1/C2=C/CCN(C)C,-1 (active)
7,CCc1nnc(NC(=O)CSc2nnc(-c3c[nH]c4ccccc34)n2CC)s1,0
8,O=C(NC(=S)Nc1ccc2c(c1)OCCO2)c1ccccc1,0.5
9,COc1cc(C(=S)N2CCCC2)cc(OC)c1OS(=O)(=O)c1ccc(NC(C)=O)cc1,0
10,CO/N=C(\Cn1ncc(N2CCCC2)c(Cl)c1=O)c1ccc(Cl)cc1,-1 (active)
11,CN(C)CCCN1C(=O)c2oc3ccccc3c(=O)c2C1c1cccs1 (stereo unspecified),0
12,CC(Cc1cccs1)NC(=O)Nc1ccc(Cl)cc1 (stereo unspecified),0.5
13,O=C(NC(=S)N(CCCCO)C1CCCCC1)c1sc2ccccc2c1Cl,1 (active)
14,CC(C)Oc1ccccc1C1Nc2ccccc2C(=O)N1c1ccc2c(c1)OCCO2 (stereo unspecified),0
15,CON(c1nc(Cl)nc(N(C)C)n1)S(=O)(=O)c1ccccc1Cl,-1 (active)
